For 111 sequences, binding signal results are on record in publication PMC10668032, “Altered binding affinity of SIX1-Q177R correlates with enhanced WNT5A and WNT pathway effector expression in Wilms tumor”.

Whole data set: some 33,000 sequences, median “e-score” near -0.053, cut for the highest 2% near 0.38. This excerpt belongs to a sample that is enriched for the highest values.

The test addresses T1, SIX1 homeodomain (reference allele) (human, UniProt Q15475 108-198).
T1 sequence: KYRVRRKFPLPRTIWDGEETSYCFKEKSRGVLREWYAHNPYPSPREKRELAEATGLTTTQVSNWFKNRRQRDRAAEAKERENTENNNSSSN
The experiment in a line: universal protein binding microarray; Universal all-10-mer PBM (8x60K, AMADID 030236), 300 nM GST-tagged protein, Alexa Fluor 488 anti-GST; buffer, salt, pH and temperature not stated (as in Berger); high values mean tight binding. The note with it: protein: ivt; tags: N-terminal GST; dsDNA, one strand shown. In outline: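 After in vitro transcription/translation, GST-tagged homeodomains were quantified against a recombinant GST standard curve by anti-GST western blot. They were then placed in duplicate at 300 nM final concentration on universal 'all 10-mer' protein binding microarrays of 8×60K format.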
Turning to CCGTCTCG, the binding signal stood at 0.232 ± 0.00359 E-score.

Consider CCCGTATA, for which the binding signal amounted to 0.29 ± 0.023 E-score.

On to CCGATATC, for which the binding signal is 0.457 ± 0.0156 E-score.

As to AGATCACA, the binding signal amounted to 0.255 ± 0.00822 E-score.

As to ACGCATAT, the binding signal amounted to 0.233 ± 0.00465 E-score.

Regarding AAGAGATA, the binding signal was determined as 0.235 ± 0.141 E-score.

GGGGACAC: the binding signal was 0.161 ± 0.0585 E-score.

Consider ATATGGCA, for which the binding signal came out at 0.204 ± 0.0271 E-score.

With CTGATCAG, the binding signal was found to be 0.313 ± 0.0448 E-score.

Regarding ATTTATAC, the binding signal came out at 0.22 ± 0.116 E-score.

As for CGAGGATC, the binding signal is 0.333 ± 0.023 E-score.

Consider ATACCACG, for which the binding signal is 0.291 ± 0.0123 E-score.

For the sequence GATCCGTA, the binding signal worked out at 0.383 ± 0.00781 E-score.

Consider AGGATAAG, for which the binding signal was found to be 0.181 ± 0.0696 E-score.

Regarding ATCCACGG, the binding signal came to 0.187 ± 0.0301 E-score.

Take CTTAATAC: the binding signal was 0.281 ± 0.0535 E-score.

For CTGCGATA, the binding signal stood at 0.342 ± 0.0342 E-score.

For CGATAACC, the binding signal stood at 0.2329 ± 0.00167 E-score.

As for CGTCTCGC, the binding signal stood at 0.167 ± 0.0173 E-score.

As for CAGTATAG, the binding signal amounted to 0.178 ± 0.0386 E-score.

Turning to CCATGATA, the binding signal was 0.376 ± 0.00711 E-score.

As to CGGATCAA, the binding signal turned out to be 0.417 ± 0.0173 E-score.

For the sequence AATATCCA, the binding signal came out at 0.2955 ± 0.00224 E-score.

Take ATACTTAC: the binding signal is 0.218 ± 0.0954 E-score.

AGACGATA: the binding signal was 0.363 ± 0.0344 E-score.

As for GGGATCTA, the binding signal was found to be 0.272 ± 0.0387 E-score.

Regarding AGGTGATA, the binding signal is 0.418 ± 0.0434 E-score.

On to CATGTATC, for which the binding signal worked out at 0.403 ± 0.00743 E-score.

On to AGCGATAG, for which the binding signal worked out at 0.209 ± 0.0329 E-score.

As to GTGATCAC, the binding signal came out at 0.306 ± 0.0127 E-score.

For ACCCGTAG, the binding signal was 0.156 ± 0.0429 E-score.

Take AAGGGTGT: the binding signal was 0.32 ± 0.00631 E-score.

As to ACGGATAT, the binding signal was 0.4283 ± 0.00251 E-score.

With CCGTAATC, the binding signal is 0.169 ± 0.00918 E-score.

CATATGAC: the binding signal stood at 0.166 ± 0.0391 E-score.

In the case of ACCCGTAT, the binding signal is 0.391 ± 0.00477 E-score.

With TACTACTA, the binding signal amounted to 0.195 ± 0.0204 E-score.

For AAGCGATC, the binding signal is 0.239 ± 0.00546 E-score.

For the sequence AATCCGCT, the binding signal was 0.191 ± 0.0498 E-score.

Consider CTAGATGC, for which the binding signal worked out at 0.153 ± 0.0669 E-score.

As for ACGGATCC, the binding signal was 0.386 ± 0.0442 E-score.

On to ATACGTCG, for which the binding signal is 0.284 ± 0.0738 E-score.

Turning to AACCCGAT, the binding signal came to 0.25 ± 0.0182 E-score.

Turning to CCAATTAG, the binding signal came to 0.188 ± 0.014 E-score.

For ATTATACG, the binding signal stood at 0.302 ± 0.0645 E-score.

For the sequence GTGGTATA, the binding signal was 0.3 ± 0.0344 E-score.

Consider GAAACACC, for which the binding signal worked out at 0.189 ± 0.0066 E-score.

For the sequence GTATCTGA, the binding signal came to 0.355 ± 0.00568 E-score.

On to GTCCGATA, for which the binding signal worked out at 0.331 ± 0.0437 E-score.

Consider CGTTAGTA, for which the binding signal was 0.194 ± 0.00764 E-score.

Turning to GATAGGGA, the binding signal amounted to 0.376 ± 0.00884 E-score.

As to AGGTGTAC, the binding signal was determined as 0.182 ± 0.0154 E-score.

For the sequence ATCGGGCC, the binding signal was 0.188 ± 0.0382 E-score.

For ATCCCCTA, the binding signal was determined as 0.374 ± 0.0124 E-score.

For the sequence ACCCGGAG, the binding signal is 0.194 ± 0.0529 E-score.

With AAAGTATA, the binding signal came out at 0.173 ± 0.149 E-score.

For the sequence CTTGTATC, the binding signal is 0.266 ± 0.0293 E-score.

In the case of GGTGATAA, the binding signal was found to be 0.154 ± 0.0176 E-score.

As to GCGATATA, the binding signal amounted to 0.399 ± 0.0347 E-score.

On to ATGGTATA, for which the binding signal came out at 0.336 ± 0.0339 E-score.

Regarding ATAATACC, the binding signal was 0.421 ± 0.0503 E-score.

On to GTAGGATA, for which the binding signal came out at 0.355 ± 0.00663 E-score.

For ACACGGTA, the binding signal was 0.188 ± 0.0434 E-score.

GGTTCATA: the binding signal came out at 0.154 ± 0.00678 E-score.

As to CGTACACC, the binding signal is 0.205 ± 0.0267 E-score.

On to ATAGAATA, for which the binding signal was 0.162 ± 0.00811 E-score.

Take AGATCAAG: the binding signal amounted to 0.232 ± 0.0888 E-score.

As for ATCCCATC, the binding signal came out at 0.297 ± 0.0291 E-score.

For ATCAAGGG, the binding signal was 0.258 ± 0.0527 E-score.

As to ACGATACG, the binding signal is 0.4317 ± 0.000841 E-score.

For the sequence CGGGACAC, the binding signal amounted to 0.153 ± 0.0127 E-score.

Take ATACACGC: the binding signal stood at 0.328 ± 0.00888 E-score.

For the sequence ACACCCAC, the binding signal was 0.221 ± 0.0764 E-score.

On to TAACGATA, for which the binding signal came to 0.315 ± 0.0478 E-score.

Consider CGGTATAA, for which the binding signal turned out to be 0.294 ± 0.0192 E-score.

GGTGTCCA: the binding signal worked out at 0.314 ± 0.0555 E-score.

In the case of ATACCGGC, the binding signal came out at 0.319 ± 0.00766 E-score.

With GCTGGATA, the binding signal came out at 0.324 ± 0.0373 E-score.

Take CAGGGATC: the binding signal is 0.42 ± 0.0412 E-score.

For GCTATCCA, the binding signal is 0.204 ± 0.0406 E-score.

As to GATCGGCA, the binding signal is 0.211 ± 0.0237 E-score.

For TAATACCA, the binding signal stood at 0.37 ± 0.0315 E-score.

Take ATCAGATG: the binding signal is 0.319 ± 0.0136 E-score.

For the sequence ATCATCCG, the binding signal was found to be 0.348 ± 0.0124 E-score.

As for GATCATTA, the binding signal is 0.348 ± 0.0458 E-score.

TATCCTGA: the binding signal is 0.382 ± 0.0186 E-score.

For ATCGGACC, the binding signal was determined as 0.229 ± 0.0739 E-score.

In the case of CCGGATAC, the binding signal is 0.4414 ± 0.00339 E-score.

Consider ATCGTAGA, for which the binding signal is 0.193 ± 0.0118 E-score.

In the case of GGCTATCA, the binding signal worked out at 0.392 ± 0.0544 E-score.

For the sequence GGGATCAA, the binding signal worked out at 0.386 ± 0.0187 E-score.

In the case of CCCGTCTC, the binding signal was found to be 0.205 ± 0.0534 E-score.

With ATACTCAG, the binding signal stood at 0.35 ± 0.0154 E-score.

Regarding ATATAGCC, the binding signal was found to be 0.25 ± 0.032 E-score.

As for CCCGGGTC, the binding signal came out at 0.288 ± 0.0806 E-score.

As to GACACCAA, the binding signal worked out at 0.364 ± 0.0101 E-score.

For the sequence GGGGTGTA, the binding signal came out at 0.387 ± 0.00837 E-score.

For AGATAGCC, the binding signal amounted to 0.247 ± 0.0195 E-score.

For ATCAGCGG, the binding signal worked out at 0.171 ± 0.08 E-score.

Turning to TGTATCAA, the binding signal is 0.41 ± 0.0207 E-score.

In the case of CGGTGTAG, the binding signal was found to be 0.297 ± 0.025 E-score.

In the case of CGGTGTGA, the binding signal came out at 0.204 ± 0.0905 E-score.

As to CATACCAG, the binding signal stood at 0.171 ± 0.0153 E-score.

Regarding CTATCTCA, the binding signal was 0.256 ± 0.0685 E-score.

Take CCGTATGA: the binding signal worked out at 0.217 ± 0.0235 E-score.

Regarding ACGATTAA, the binding signal stood at 0.152 ± 0.0367 E-score.

Consider TACTGACA, for which the binding signal stood at 0.182 ± 0.0373 E-score.

For the sequence CCGGTAAA, the binding signal was 0.157 ± 0.034 E-score.

Regarding GAATACGA, the binding signal stood at 0.24 ± 0.0047 E-score.

Turning to TATCACAA, the binding signal amounted to 0.385 ± 0.049 E-score.

As for CCGATCCG, the binding signal came to 0.428 ± 0.0349 E-score.
